SMILES strings stand for the structures. Records with an inconclusive call do not appear. Unmarked numbers belong to inactive results. Activity calls are given as the source filed them.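 How the source made its calls, unless noted: active means viability at or below 27.92% in each of two runs, the all-compound median minus 4 SD; inconclusive means no clear call, values can overlap the other calls; inactive means the rest.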

By viability is commonly meant a read-out of living cells in per cent, often relative to untreated cells.

The first assay is described as follows: viability of HCT116 without oncogenic beta-catenin – human colon tumor cells, pilot screen (AID 823;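 active means cell viability at or below a set limit in both duplicate runs, the limit being the all-compound median minus 4 SD, cut at about 23% in these data, passing the limit was not always enough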;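 further: 0% = wells killed by 20 µM Hyamine and 100% = untreated DMSO cell wells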). As to conditions: HCT116 beta-catenin knockout viability, CellTiter-Glo, 60 h; at 10 µM; active compounds read low. For orientation: ATP-based viability assays read luminescence as a measure of living cells.
Consider `N#Cc1c2n(c3c(=O)n(Cc4ccc(Cl)cc4)cnc13)CCCC2`, for which the viability is 93.8%.
On the same count and under the same terms, the same measure for `COc1cccc(-n2c(Cc3cc(=O)[nH]c(=O)[nH]3)nnc2SCC(=O)N2CCCCCC2)c1`: 99.3%; for `CCOC(=O)CN1CC23C=CC(O2)C(C(=O)NC2CCCCCC2)C3C1=O` (stereo not drawn): 99.3%; for `Cc1ccc(C(=O)COC(=O)c2cnccn2)cc1`: 104%.
The same measure, in the same setting: the same measure for `Cc1cc(C)n(-c2nc(C)nc(NCc3ccccc3)n2)n1`: 88.4%; for `CC(CCc1ccccc1)NC(=O)C1CCN(C(=O)c2sccc2-n2cccc2)CC1` (stereo not drawn): 93.8%; for `Cc1onc(-c2ccccc2Cl)c1C(=O)N1CCCCC1C(=O)O` (stereo not drawn): 96.6%.
In the case of `O=C(c1ccc(=O)[nH]c1)N(Cc1ccco1)C1(C(=O)NC2CCCCC2)CCCCC1`, the viability was 97.2%.
On the same count and under the same terms, the value for `CCCS(=O)(=O)c1nc(S(=O)(=O)c2ccc(C)cc2)c(N2CCCC2)s1` was 103%; that for `CCOC(=O)N1CCC(N2C(=O)c3ccccc3C2=O)CC1` was 102%; that for `O=c1oc(-c2cc3ccccc3o2)nc2sc3c(c12)CCCC3` was 74.4%.
Still for that read-out and setting: the value for `O=C(NC1CCN(Cc2ccccc2)CC1)C1CCN(c2nnc(-n3cccc3)s2)CC1` was 82.2%.
Same read-out and setting: the value for `Cn1nc(-c2ccc(Cl)cc2)c2cc(C(=O)NCCCN3CCOCC3)sc21` was 4.12% (active).
For `CC(C)N(Cc1nc(-c2ccccc2)no1)C(=O)Cc1ccccc1`, the viability is 87.1%.
Same read-out and setting: the value for `COc1ccc(CC2CCOC2=O)cc1` (stereo not drawn) was 98%.
On the same count and under the same terms, the value for `CCOc1cccc(=O)c2c(C)n(Cc3ccco3)c(C)c12` was 92.1%; that for `COc1ccccc1NC(=O)c1ccc(S(=O)(=O)N(C)C)cc1` was 108%; that for `Cc1noc(NS(=O)(=O)c2ccc(NC(=O)CSc3nc4c(cc3C#N)CCCC4)cc2)c1C` was 109%.
On the same count and under the same terms, the same measure for `CCOc1ccc(N2C(=O)c3ccccc3C2O)cc1` (stereo not drawn): 101%; for `COc1ccc(N2CCN(c3cc(=O)n(Cc4ccc(F)cc4)c(=O)[nH]3)CC2)cc1`: 92.9%; for `COc1ccc2nc(NC(=O)c3ccc4ncsc4c3)sc2c1`: 81.3%.
`CC(C)Oc1ccc(N2CC(C(=O)Nc3ccc4c(c3)OCO4)CC2=O)cc1` (stereo not drawn): the viability is 106%.
The same measure, in the same setting: the same measure for `N#Cc1nc(-c2ccccc2F)oc1NCc1ccccc1`: 107%.
Still for that read-out and setting: the same measure for `O=C(CN1CCN(CC(=O)Nc2ccccn2)CC1)Nc1ccccn1`: 98.6%.
For `O=C(c1ccccc1)N1CCN(c2ccc(NCc3ccc4c(c3)OCO4)cc2)CC1`, the viability is 64.7%.
Regarding `Brc1ccccc1Cn1c(-c2cncs2)nc2ccccc21`, the viability was 79.2%.
Same read-out and setting: the value for `Cc1csc2nc(CNS(=O)(=O)c3ccc(-c4ccccc4)cc3)cn12` was 90.2%; that for `Cc1c(Br)cc(C(=O)N2CCCC2)c(C)c1C` was 102%.
Consider `CSc1ccc(S(=O)(=O)N2CCN(Cc3ccc4c(c3)OCO4)CC2)cc1`, for which the viability was 88.1%.
On the same count and under the same terms, the same measure for `O=C(NCC(c1cccnc1)N1CCN(c2ccccc2F)CC1)c1ccccc1` (stereo not drawn): 88.5%; for `CCCS(=O)(=O)NCCc1cc2ccc(OC)cc2[nH]c1=O`: 97.4%; for `COc1ccc(NC(=O)NCCCN2CCCC2=O)cc1`: 105%.
Take `CCCOCCOC(=O)C1=C(C)NC(=O)NC1c1cc(Cl)c(O)c(OC)c1` (stereo not drawn): the viability is 102%.
The same measure, in the same setting: the value for `CCN(CC)CCCNC(=O)c1cc2c(-c3ccc(Cl)cc3)nn(C)c2s1` was 1.68% (active).
The same measure, in the same setting: the same measure for `O=C(Nc1ccc(OC(F)(F)F)cc1)c1cnc2n(c1=O)CCS2`: 89.9%; for `Cc1cc(C)c2c(=O)[nH]c(SCC(=O)N3CCCCC3)nc2n1`: 93.1%; for `CCCCN(CC)CCNC(=O)c1cc2c(=O)n(C)c3ccccc3c2n1C`: 49%.
On to `Cc1noc(C(=O)N2CCN(c3ccc(F)cc3)CC2)c1Cl`, for which the viability was 105%.
The same measure, in the same setting: the value for `CCOC(=O)c1ccc(N2C(=O)c3n[nH]c(C)c3C2c2ccccn2)cc1` (stereo not drawn) was 108%.

A short description of another assay: viability of PTEN-null HCT116 cells – cell-based, HCT116 clonal line, CellTiter-Glo, pilot screen (AID 824).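 Further: 0% = 20 µM Hyamine control and 100% = vehicle cell control.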 The conditions noted are these: HCT116 PTEN-deleted viability, 60 h, at 10 µM, active compounds read low.
With `N#Cc1c2n(c3c(=O)n(Cc4ccc(Cl)cc4)cnc13)CCCC2`, the viability was 87%.
As for `COc1cccc(-n2c(Cc3cc(=O)[nH]c(=O)[nH]3)nnc2SCC(=O)N2CCCCCC2)c1`, the viability is 98.5%.
`CCOC(=O)CN1CC23C=CC(O2)C(C(=O)NC2CCCCCC2)C3C1=O` (stereo not drawn): the viability is 94.5%.
On the same count and under the same terms, the same measure for `Cc1ccc(C(=O)COC(=O)c2cnccn2)cc1`: 97.8%.
On the same count and under the same terms, the same measure for `Cc1cc(C)n(-c2nc(C)nc(NCc3ccccc3)n2)n1`: 82.7%; for `CC(CCc1ccccc1)NC(=O)C1CCN(C(=O)c2sccc2-n2cccc2)CC1` (stereo not drawn): 89.3%.
Same read-out and setting: the same measure for `Cc1onc(-c2ccccc2Cl)c1C(=O)N1CCCCC1C(=O)O` (stereo not drawn): 98.6%; for `O=C(c1ccc(=O)[nH]c1)N(Cc1ccco1)C1(C(=O)NC2CCCCC2)CCCCC1`: 92.5%.
Consider `CCCS(=O)(=O)c1nc(S(=O)(=O)c2ccc(C)cc2)c(N2CCCC2)s1`, for which the viability was 96.3%.
On the same count and under the same terms, the value for `CCOC(=O)N1CCC(N2C(=O)c3ccccc3C2=O)CC1` was 98.8%; that for `O=c1oc(-c2cc3ccccc3o2)nc2sc3c(c12)CCCC3` was 56.9%.
Same read-out and setting: the value for `O=C(NC1CCN(Cc2ccccc2)CC1)C1CCN(c2nnc(-n3cccc3)s2)CC1` was 79.3%; that for `Cn1nc(-c2ccc(Cl)cc2)c2cc(C(=O)NCCCN3CCOCC3)sc21` was 5.19% (active); that for `CC(C)N(Cc1nc(-c2ccccc2)no1)C(=O)Cc1ccccc1` was 79.3%.
The same measure, in the same setting: the value for `COc1ccc(CC2CCOC2=O)cc1` (stereo not drawn) was 93.9%.
Take `CCOc1cccc(=O)c2c(C)n(Cc3ccco3)c(C)c12`: the viability was 84.9%.
The same measure, in the same setting: the value for `COc1ccccc1NC(=O)c1ccc(S(=O)(=O)N(C)C)cc1` was 105%.
Still for that read-out and setting: the value for `Cc1noc(NS(=O)(=O)c2ccc(NC(=O)CSc3nc4c(cc3C#N)CCCC4)cc2)c1C` was 101%.
As for `CCOc1ccc(N2C(=O)c3ccccc3C2O)cc1` (stereo not drawn), the viability was 87.5%.
For the compound `COc1ccc(N2CCN(c3cc(=O)n(Cc4ccc(F)cc4)c(=O)[nH]3)CC2)cc1`, the viability was 86.3%.
Same read-out and setting: the same measure for `COc1ccc2nc(NC(=O)c3ccc4ncsc4c3)sc2c1`: 82.5%.
On the same count and under the same terms, the same measure for `CC(C)Oc1ccc(N2CC(C(=O)Nc3ccc4c(c3)OCO4)CC2=O)cc1` (stereo not drawn): 99.5%.
As for `N#Cc1nc(-c2ccccc2F)oc1NCc1ccccc1`, the viability was 90.5%.
The same measure, in the same setting: the value for `O=C(CN1CCN(CC(=O)Nc2ccccn2)CC1)Nc1ccccn1` was 97.6%; that for `O=C(c1ccccc1)N1CCN(c2ccc(NCc3ccc4c(c3)OCO4)cc2)CC1` was 75.8%; that for `Brc1ccccc1Cn1c(-c2cncs2)nc2ccccc21` was 73.9%.
The same measure, in the same setting: the value for `Cc1csc2nc(CNS(=O)(=O)c3ccc(-c4ccccc4)cc3)cn12` was 93.7%; that for `Cc1c(Br)cc(C(=O)N2CCCC2)c(C)c1C` was 98.9%.
On the same count and under the same terms, the value for `CSc1ccc(S(=O)(=O)N2CCN(Cc3ccc4c(c3)OCO4)CC2)cc1` was 86.3%; that for `O=C(NCC(c1cccnc1)N1CCN(c2ccccc2F)CC1)c1ccccc1` (stereo not drawn) was 82.4%.
With `CCCS(=O)(=O)NCCc1cc2ccc(OC)cc2[nH]c1=O`, the viability was 90.1%.
Still for that read-out and setting: the value for `COc1ccc(NC(=O)NCCCN2CCCC2=O)cc1` was 103%; that for `CCCOCCOC(=O)C1=C(C)NC(=O)NC1c1cc(Cl)c(O)c(OC)c1` (stereo not drawn) was 94.6%; that for `CCN(CC)CCCNC(=O)c1cc2c(-c3ccc(Cl)cc3)nn(C)c2s1` was 1.82% (active).
Still for that read-out and setting: the same measure for `O=C(Nc1ccc(OC(F)(F)F)cc1)c1cnc2n(c1=O)CCS2`: 79.1%; for `Cc1cc(C)c2c(=O)[nH]c(SCC(=O)N3CCCCC3)nc2n1`: 101%; for `CCCCN(CC)CCNC(=O)c1cc2c(=O)n(C)c3ccccc3c2n1C`: 48.6%.
Same read-out and setting: the same measure for `Cc1noc(C(=O)N2CCN(c3ccc(F)cc3)CC2)c1Cl`: 101%; for `CCOC(=O)c1ccc(N2C(=O)c3n[nH]c(C)c3C2c2ccccn2)cc1` (stereo not drawn): 114%.

Values taken from PubChem BioAssay.
